# Compound activity as filed in PubChem BioAssay.
# PTHR1 agonist: activates the human parathyroid hormone receptor PTHR1; Q03431; HEK293 GP2 PTHR1 cells, GloSensor cAMP luminescence, 1 h; Potency, µM (series often up to 115 µM), for inactives: at the top dose activation, most hits filed as activators; actives 0.075% (n = 410,000); AID 743266; also: potency is read from the fitted curve at half-maximal effect; nearly all actives have a fitted effect of over 55% in size
#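 HEK-293-derived GP2 cells expressing PTHR1 and a GloSensor cAMP reporter, 3,000/well, plated overnight, given luciferin plus IBMX (each 0.5 mM as added) for 1 h at 37 °C, then compound for 1 h at 37 °C. Luminescence was read after 15 min at room temperature.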
# B2AR arrestin: recruits beta-arrestin to the human beta2-adrenergic receptor. beta-arrestin recruitment to beta2AR, cell-based reporter. Potency, µM (top dose mostly 46.1 µM), without a hit: top-dose activation, actives largely listed as activators. actives 0.02% (n = 330,000). AID 492947;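 also: potency is read from the fitted curve at half-maximal effect; 0% = DMSO controls and full agonism = EC100 isoproterenol or metaproterenol; nearly all actives have a fitted effect of over 65% in size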
# DRD3 agonist: D3 dopamine receptor (human) agonism. P35462. D3R DiscoveRx beta-arrestin cells, luminescence, 90 min. max activation, %. actives 0.58% (n = 410,000); in the data active = max activation above about 30%; also: 0% is about no effect
# Target sequence (P35462 whole entry, looked up): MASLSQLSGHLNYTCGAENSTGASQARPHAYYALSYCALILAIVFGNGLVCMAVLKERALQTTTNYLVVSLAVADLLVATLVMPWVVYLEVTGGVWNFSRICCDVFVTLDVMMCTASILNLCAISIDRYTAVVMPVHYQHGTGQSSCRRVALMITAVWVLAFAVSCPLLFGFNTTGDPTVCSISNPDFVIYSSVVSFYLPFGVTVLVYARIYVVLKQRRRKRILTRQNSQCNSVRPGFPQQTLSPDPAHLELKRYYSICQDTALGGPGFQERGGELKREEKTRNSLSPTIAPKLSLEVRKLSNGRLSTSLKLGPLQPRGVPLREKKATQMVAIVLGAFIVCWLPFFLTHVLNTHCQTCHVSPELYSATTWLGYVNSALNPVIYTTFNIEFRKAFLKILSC
#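 Agonist-mode cell screen: cells plated at 1500/well and incubated overnight at 37 °C, then exposed to library compounds for 90 min at 37 °C. Detection reagent was added for 30–60 min at room temperature, and luminescence was read.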
# RGS4 inh: human RGS4 inhibition; Transcreener GDP fluorescence polarization, RGS4-accelerated GTP hydrolysis; actives 0.039% (n = 390,000); AID 504845; P49798; Potency, µM (top dose mostly 114 µM), for the others: at the top dose activity change, negative = inhibition, hits mostly inhibitors; also: potency is read from the fitted curve at half-maximal effect; % is scaled to controls: 0 for no effect and ±100 for the full control effect; nearly all actives have a fitted effect of over 75% in size
# Target sequence (P49798 whole entry, looked up): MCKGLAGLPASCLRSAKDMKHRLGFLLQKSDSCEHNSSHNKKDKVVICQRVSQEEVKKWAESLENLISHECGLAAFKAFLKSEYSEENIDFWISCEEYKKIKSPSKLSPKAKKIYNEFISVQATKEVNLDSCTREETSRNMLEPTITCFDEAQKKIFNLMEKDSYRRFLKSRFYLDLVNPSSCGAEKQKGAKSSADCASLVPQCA
#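 MLSMR compounds (23 nl, pin-transferred) preincubated 10 min at room temperature with a 500nM (2x) first reagent, then RGS4 at 900nM (2x) plus Transcreener GDP mix added; fluorescence polarization (620/688 nm) read before and after 90 min at 30 °C.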
# D3 antag: D3 dopamine receptor (human) antagonism; D3R cells, DiscoveRx beta-arrestin luminescence, antagonist mode; stronger effect = lower value; max response, negative = inhibition, %; actives 2.5% (n = 360,000); AID 652054; in the data active = max response below about -50%; inconclusive = no clear call, values can overlap the other calls; also: % is scaled to controls: 0 for no effect and ±100 for the full control effect
#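 Cells plated overnight at 1500 cells/well, then exposed to library compounds with dopamine controls for 90 minutes at 37 degrees C. DiscoveRx reagent added for 30–60 minutes at room temperature; luminescence read, quantitative HTS format.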
# BRCA1 expr up: increases BRCA1 expression; actives 1.1% (n = 380,000); Potency, µM (highest dose often 46.1 µM), for inactives: at the top dose activation, hits mostly activators; MCF7-BRCA1-FFLuc reporter, luminescence, 48 h; response scale: scaled: vehicle 0%, 10 µM genistein 100%; also: potency is read from the fitted curve at half-maximal effect; nearly all actives have a fitted effect of over 80% in size
#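 Luminescence from a BRCA1-driven firefly luciferase in MCF7 cells was read after 48 h compound exposure at 37 C. Data normalized against DMSO and a 10microM genistein activation control, then curve-fitted across the titration.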
# * = called active by the depositor; i = inactive; ? = inconclusive; . = no result given; [ ] = another dose, or the depositor's remark. Shown are actives, neighbours in structure and some others; about 3.7% of the full set was active somewhere. Unless noted, calls follow the shape of the dose curve; as a rule, active = well fitted curve in the direction sought with a large enough effect; inconclusive = small, poorly fitted or top-dose-only effect, or another doubt; inactive = no such curve, though single readings can be large; an effect the other way counts as inactive or inconclusive.
SMILES,PTHR1 agonist,B2AR arrestin,DRD3 agonist,RGS4 inh,D3 antag,BRCA1 expr up
CCCCCCCCNS(=O)(=O)CCNCc1ccccc1OC,i,.,-14,9%,-51*,-29%
Clc1ccc(OCCOCCN2CCc3ccccc3C2)c(Cl)c1,-16%,0%,-33,-13%,-74*,-68%
Cc1cc(C)c(CN2CCCC(CNC(=O)c3ccc(F)cc3)C2)c(-n2cccn2)c1 (stereo unspecified),-28%,-1%,-6,30%,-17,-1%
O=C(/C=C/c1cccs1)NCc1ccccc1,-9%,0%,2,-6%,-7,14µM*
Cc1nnc(C(C)C)n1C1C[C@H]2CC[C@@H](C1)N2CC[C@H](NC(=O)C1CCC(F)(F)CC1)c1ccccc1 (stereo partly specified),.,.,-12,.,.,.
COc1ccc(/C=C/C(=O)O)cc1S(=O)(=O)NC1CCS(=O)(=O)C1 (stereo unspecified),-22%,0%,1,-28%,11,-4%
Cc1nc(Nc2ccccc2C(F)(F)F)sc1C(=O)N(C)C,-3%,0%,-4,-34%,-19,10µM*
COc1cc2c(cc1NC(=O)Cc1ccc(C)cc1)oc1ccccc12,-72%,0%,-3,11%[11.4 µM],9,7.9µM*
CC(C)(C)c1cc(CCC(=O)NNC(=S)NC(=O)c2ccccc2)cc(C(C)(C)C)c1O,-33%,2%,-20,-28%,-79*,-45%
Cc1ccc(C)c(NC(=O)CCN2CCN(C)CC2)c1,i,0%,0,-2%,-1,-5%
O=C(C[C@H]1C/C=C\C[C@H](NC(=O)OCC2c3ccccc3-c3ccccc32)C(=O)OC[C@H](Cc2ccccc2)NC1=O)N[C@H](CO)Cc1ccccc1,6%,0%,-19,-2%,-51*,-26%
CC(C)(C)NC(=O)CN(CCN1CCOCC1)C(=O)CNS(=O)(=O)c1ccccc1,i,0%,17,-24%,1,-10%
NC(N)=Nc1nc(C2COc3ccccc3O2)cs1 (stereo unspecified),-29%,0%,8,17%,9,?
CCOC(=O)c1c(C)[nH]c(C(=O)COC(=O)c2ccco2)c1C,i,0%,-4,-42%,24,-1%
CCN1C[C@@H]2[C@@H]3C(=O)N(Cc4ccccc4)C(=O)[C@@H]3[C@](C)(C1=O)N2C(=O)c1ccc(Cl)cc1,i,.,3,-7%,7,-3%
COc1ccccc1N1CCN(CC(O)COc2ccc(C)c(C)c2)CC1 (stereo unspecified),-6%,0%,-21,1%,-101*,-19%
CCc1nc2ccc(C(=O)N3CCN(C(=O)c4ccco4)CC3)cn2c1N(C)C(=O)C1CCCCC1,i,.,1,.,4,0%
CSc1ccccc1-c1nnc(-c2ccc(Cl)cc2Cl)o1,-23%,0%,3,-37%,5,7.9µM*
CN(C)S(=O)(=O)c1ccc(C(=O)OC2CCOC2=O)cc1 (stereo unspecified),i,0%,-4,-14%,8,14%
Cc1cc(Cl)ccc1OCc1nnc(-c2ccccc2C)o1,-33%,0%,-2,18%,11,10µM*
O=C1/C(=C/c2ccccn2)COc2ccccc21,-35%,0%,-5,-19%,9,27%
O=C(Nc1ccccc1)N1C2CCC1CC(O)(c1cccnc1)C2 (stereo unspecified),i,-1%,-13,-6%,-15,-22%
Clc1ncnc2scc(-c3ccc(Br)cc3)c12,i,0%,-12,16%,-54*,-26%
Cc1cccc(/C=C/C(=O)c2ccc([N+](=O)[O-])o2)c1,-94%,5%,-6,?,-58*,-82%
Cc1cc(N2CCN(C)CC2)nc2ccc(NC(=O)c3ccccc3F)cc12,i,0%,4,-16%,9,11µM*
SMILES,PTHR1 agonist,B2AR arrestin,DRD3 agonist,RGS4 inh,D3 antag,BRCA1 expr up
Cc1ccc(N(CC(=O)NCc2cccs2)S(=O)(=O)c2cccs2)cc1,?,0%,3,-18%,0,-68%
CC1(C(=O)NS(=O)(=O)C2CC2)CCCN(C(=O)c2ccc(C(F)(F)F)cc2)C1 (stereo unspecified),i,.,3,.,4,-12%
CCn1cc(C(=O)NCCC(C)C)c(=O)c2cc(S(=O)(=O)N(C)C3CCCCC3)ccc21,-24%,.,7,-26%,.,29%
COc1ccc(NC(=O)CN2CCCCC2)c([N+](=O)[O-])c1,i,0%,3,-10%,7,10µM*
O=C1c2ccccc2C(=O)C1c1ccccn1,i,0%,2,7%[11.4 µM],-1,2.5µM*
CCCNC(=O)C1(C)CCN(Cc2cccc(OC(=O)c3ccccc3)c2)C1 (stereo unspecified),14%,.,-16,.,-79*,0%
COC(=O)c1c(C)oc2ccc(N(C(=O)Oc3ccccc3)S(=O)(=O)c3ccc(C(C)(C)C)cc3)cc12,-37%,.,16,-11%,.,.
CC1CCCCC1NC(=O)CCC(=O)N1CCOc2ccc(Cl)cc21 (stereo unspecified),-2%,0%,-20,20%[11.4 µM],-53*,-2%
Cc1ccc(NC(=O)CCCC2CCCCC2)c(O)c1,-5%,0%,15,-2%,23,13µM*
CCn1cc(C(=O)N[C@@H](CCSC)C(=O)NCCCn2ccnc2)c(=O)c2cc3c(cc21)OCO3,-24%,0%,-1,-7%,4,-10%
CC(C)CC1Nc2ncnc(N3CCOCC3)c2N(Cc2ccc(Cl)cc2)C1=O (stereo unspecified),-1%,0%,2,1%,-24,-20%
O=C(NCCN1C(=O)S/C(=C\c2ccc(Cl)c([N+](=O)[O-])c2)C1=O)C1=COCCO1,-35%,0%,-8,-26%,-55*,-81%
Cc1ccc(/C=N/NC(=O)c2cccs2)s1,-14%,0%,-5,28%,-4,11µM*
CC1(C)CC(=O)C(C=Nc2cc(C(=O)c3ccccc3)ccc2N)=C(O)C1,-8%,0%,-27,-33%,-125*,?
O=C1CC(=C2c3ccccc3-c3ccccc32)C(=O)N1CCCCN1CCN(c2ccccc2)CC1,i,-1%,1,-9%,-55*,-42%
CCOc1ccc(S(=O)(=O)NCCC(=O)N2CC(C)CC(C)C2)cc1 (stereo unspecified),-25%,0%,1,1%,3,0%
COCCNc1oc(-c2ccc(Cl)cc2)nc1C#N,-6%,3%,2,6%,-4,5.6µM*
CCc1ccc(OCC(=O)NC(Cc2c[nH]c3ccccc23)C(=O)O)cc1 (stereo unspecified),0%,.,1,0%,.,.
O=C(Cc1c(F)cccc1Cl)Nc1nc2ccccc2s1,-20%,0%,-3,7%,-18,8.9µM*
CC(=O)N1c2ccccc2N2C(c3c(C)c(C)cc(C)c3C)=NON12,10%,0%,-3,-28%,-2,-23%
O=C(Nc1nc(-c2cccs2)cs1)C1=COCCO1,-10%,0%,-4,?,?,4µM*
